Results reported in PubChem BioAssay (Tox21).
The source made the active and inactive calls. Entries that show only a call come without a potency. Unless noted, calls come from the whole dose curve; as a rule, active = well fitted curve in the direction sought with a large enough effect in the repeat runs; inconclusive = weak or mixed curves; inactive = no such curve, though single readings can be large; an effect the other way counts as inactive or inconclusive.

What was measured:
[1] = qHTS assay to identify small molecule antagonists of the glucocorticoid receptor (GR) signaling pathway - cell viability counter screen (AID 720693); conditions: GR-bla HeLa viability, CellTiter-Glo luminescence, 18 h, with 5 nM dexamethasone present; series mostly up to 58.5 µM; note: nearly all actives have a fitted effect of over 55% in size
[2] = qHTS assay for identifying genotoxic compounds that show differential cytotoxicity against isogenic chicken DT40 cell lines with known DNA damage response pathways - wild type cell line (AID 743012); conditions: DT40 wild type chicken cells viability, CellTiter-Glo, 40 h; series mostly up to 68.4 µM; note: nearly all actives have a fitted effect of over 60% in size; note: potency is the fitted concentration of half-maximal effect
How it was run: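 CellTiter-Glo luminescence readout of viability in wild type DT40 cells after 40 h compound exposure at 37 C/5% CO2; 300 cells/well; reagent incubated 30 min at room temperature before reading.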

[3] = qHTS assay for identifying genotoxic compounds that show differential cytotoxicity against isogenic chicken DT40 cell lines with known DNA damage response pathways - Rev3 mutant cell line (AID 743014); conditions: chicken DT40 Rev3-/- viability, CellTiter-Glo, 40 h; series mostly up to 68.4 µM; note: nearly all actives have a fitted effect of over 55% in size; note: potency is the fitted concentration of half-maximal effect
[4] = qHTS assay for identifying genotoxic compounds that show differential cytotoxicity against isogenic chicken DT40 cell lines with known DNA damage response pathways - Rad54/Ku70 mutant cell line (AID 743015); conditions: DT40 Rad54/Ku70 mutant viability, CellTiter-Glo, 40 h; series mostly up to 66.8 µM; note: nearly all actives have a fitted effect of over 60% in size; note: potency is the fitted concentration of half-maximal effect
[5] = qHTS assay to identify small molecule antagonists of the androgen receptor (AR) signaling pathway - cell viability counter screen (AID 743033; note: nearly all actives have a fitted effect of over 45% in size); conditions: AR-bla HEK293 viability, CellTiter-Glo luminescence, 16 h; series mostly up to 58.5 µM
[6] = qHTS assay to identify small molecule antagonists of the androgen receptor (AR) signaling pathway using the MDA cell line - cell viability counter screen (AID 743041; note: nearly all actives have a fitted effect of over 45% in size); conditions: MDA-kb2 viability, CellTiter-Fluor, 16 h, cells co-treated with R1881 androgen agonist; series mostly up to 70.3 µM
How it was run: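 Using the breast carcinoma line MDA-kb2 AR-luc, test chemicals were co-incubated with R1881 for 16 h; CellTiter-Fluor reagent, added at 15.5 h, provided a fluorescence measure of live cells.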

[7] = qHTS assay to identify small molecule antagonists of the thyroid receptor (TR) signaling pathway (AID 743065); conditions: GH3.TRE-Luc, T3-stimulated luciferase inhibition, 23.5 h; series mostly up to 70.3 µM; note: nearly all actives have a fitted effect of over 55% in size
How it was run: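 Antagonism measured as loss of luciferase signal in GH3 cells stably carrying a TRE-luciferase reporter, co-treated with compound and T3 (1 nM final) for 23.5 h at 37 C. Viability was read in the same well by CellTiter-Fluor.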

[8] = test system: thyroid hormone receptor (rat, GH3 cells); test: qHTS assay to identify small molecule agonists of the thyroid receptor (TR) signaling pathway (AID 743066; calls by dose curve); conditions: GH3.TRE-Luc cells, TR agonist luciferase, 24 h; series mostly up to 83.9 µM
[9] = qHTS assay to identify small molecule antagonists of the estrogen receptor alpha (ER-alpha) signaling pathway - cell viability counter screen (AID 743074; calls by dose curve; note: nearly all actives have a fitted effect of over 45% in size); conditions: ERalpha-bla HEK293 viability, CellTiter-Glo luminescence, 18 h; series mostly up to 69.4 µM
[10] = qHTS assay to identify small molecule antagonists of the estrogen receptor alpha (ER-alpha) signaling pathway using the BG1 cell line - cell viability counter screen (AID 743081); conditions: BG1Luc4E2 viability, CellTiter-Fluor, 22 h; series mostly up to 70.3 µM;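 note: compound given together with 17beta-estradiol as the ER stimulus; nearly all actives have a fitted effect of over 45% in size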
[11] = qHTS assay to identify small molecule antagonists of the thyroid receptor (TR) signaling pathway - cell viability counter screen (AID 743064); conditions: GH3.TRE-Luc viability, CellTiter-Fluor, 24 h; series mostly up to 70.3 µM; note: nearly all actives have a fitted effect of over 50% in size
How it was run: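 In-well cytotoxicity read by CellTiter-Fluor (30 min, 37 C) following 23.5 h exposure of GH3 cells bearing a TRE-luciferase sensor. Compounds were added alongside 1 nM (final) T3 to drive TR transactivation.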

[12] = molecular target: Estrogen receptor (Homo sapiens) (UniProt P03372); test: qHTS assay to identify small molecule antagonists of the estrogen receptor alpha (ER-alpha) signaling pathway (AID 743069; active = well fitted curve in the direction sought with a large enough effect in the signal ratio in the repeat runs, not every such curve was filed as active; inconclusive = weak or mixed curves, or effect the other way; inactive = no such curve, though single readings can be large or run the other way; the % refers to the signal ratio; note: potency is the fitted concentration of half-maximal effect); conditions: HEK293 ER-alpha-UAS-bla, beta-lactamase ratio, antagonist mode; series mostly up to 69.4 µM
How it was run: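 Fluorescence intensity from a beta-lactamase FRET substrate served as the read-out. Cells: HEK293 with stably integrated ER-alpha-UAS-bla reporter. Agonist 17beta-estradiol was co-added with compounds; incubation 18 hr at 37C, substrate 2 hr at room temperature.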

[13] = molecular target: Estrogen receptor (Homo sapiens) (UniProt P03372); test: qHTS assay to identify small molecule agonists of the estrogen receptor alpha (ER-alpha) signaling pathway (AID 743075; calls by dose curve; note: potency is the fitted concentration of half-maximal effect); conditions: HEK293 ER-alpha-UAS-bla, beta-lactamase FRET ratio, 18 h; series mostly up to 70.1 µM
[14] = molecular target: Estrogen receptor (Homo sapiens) (UniProt P03372); test: qHTS assay to identify small molecule agonists of the estrogen receptor alpha (ER-alpha) signaling pathway using the BG1 cell line (AID 743079); conditions: BG1Luc4E2 cells, ERE-luciferase agonist, 22 h; series mostly up to 70.3 µM; note: nearly all actives have a fitted effect of over 20% in size; note: potency is the fitted concentration of half-maximal effect
[15] = qHTS assay to identify small molecule antagonists of the estrogen receptor alpha (ER-alpha) signaling pathway using the BG1 cell line (AID 743080; calls by dose curve;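 note: BG1 cells stimulated with 17beta-estradiol alongside compound; nearly all actives have a fitted effect of over 25% in size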); conditions: BG1Luc4E2 ERE-luciferase antagonist mode, luminescence; series mostly up to 70.3 µM
How it was run: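 BG1Luc4E2, endogenous ER-alpha, 4xERE-luc; 5 d charcoal-stripped FBS, phenol red free; 24 h plating; cpd + 17beta-estradiol 21.5 h, 37 C/5% CO2; CellTiter-Fluor viability 30 min, then ONE-Glo luciferase 30 min RT.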

Aromatase (Homo sapiens) = Aromatase (Homo sapiens) (UniProt P11511); test: qHTS assay to identify aromatase inhibitors (AID 743083); conditions: MCF-7 aro ERE, testosterone-driven ERE luciferase, 24 h; series mostly up to 70.3 µM; note: nearly all actives have a fitted effect of over 55% in size; note: potency is the fitted concentration of half-maximal effect
[16] = molecular target: Androgen receptor (Homo sapiens) (UniProt P10275); test: qHTS assay to identify small molecule agonists of the androgen receptor (AR) signaling pathway (AID 743036; active = well fitted activation curve with a large enough effect in the signal ratio in the repeat runs, with a control signal flat, not every such curve was filed as active; inconclusive = weak or mixed curves, or effect the other way; inactive = no such curve, though single readings can be large or run the other way; the % refers to the signal ratio); conditions: HEK293 AR-UAS-bla GripTite, beta-lactamase FRET ratio, 16 h; series mostly up to 62.4 µM
How it was run: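 Activation was read as beta-lactamase FRET signal from LiveBLAzer B/G substrate, added for 2 h at room temperature. Before that, GeneBLAzer AR-UAS-bla GripTite (HEK293) cells had 16 h compound exposure at 37C.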

[17] = molecular target: Androgen receptor (Homo sapiens) (UniProt P10275); test: qHTS assay to identify small molecule agonists of the androgen receptor (AR) signaling pathway using the MDA cell line (AID 743040; note: nearly all actives have a fitted effect of over 20% in size); conditions: MDA-kb2 AR-luc cells, MMTV luciferase, 16 h; series mostly up to 70.3 µM
How it was run: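 Stable MMTV-luciferase reporter in MDA-kb2 cells; note the promoter carries GR as well as AR response elements. 16 h compound treatment, 37C, 0% CO2; ONE-Glo luminescence endpoint.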

[18] = molecular target: Androgen receptor (Homo sapiens) (UniProt P10275); test: qHTS assay to identify small molecule antagonists of the androgen receptor (AR) signaling pathway using the MDA cell line (AID 743042; note: nearly all actives have a fitted effect of over 55% in size); conditions: MDA-kb2 AR-luc, MMTV luciferase, R1881 antagonist, 16 h; series mostly up to 70.3 µM
How it was run: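 Antagonist mode: compounds plus R1881 agonist added to MDA-kb2 AR-luc cells, incubated 16 h at 37C. Luciferase reporter luminescence quantified, with multiplexed CellTiter-Fluor readout for cell viability.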

Sequence of Estrogen receptor (Homo sapiens) (P03372 whole entry, looked up): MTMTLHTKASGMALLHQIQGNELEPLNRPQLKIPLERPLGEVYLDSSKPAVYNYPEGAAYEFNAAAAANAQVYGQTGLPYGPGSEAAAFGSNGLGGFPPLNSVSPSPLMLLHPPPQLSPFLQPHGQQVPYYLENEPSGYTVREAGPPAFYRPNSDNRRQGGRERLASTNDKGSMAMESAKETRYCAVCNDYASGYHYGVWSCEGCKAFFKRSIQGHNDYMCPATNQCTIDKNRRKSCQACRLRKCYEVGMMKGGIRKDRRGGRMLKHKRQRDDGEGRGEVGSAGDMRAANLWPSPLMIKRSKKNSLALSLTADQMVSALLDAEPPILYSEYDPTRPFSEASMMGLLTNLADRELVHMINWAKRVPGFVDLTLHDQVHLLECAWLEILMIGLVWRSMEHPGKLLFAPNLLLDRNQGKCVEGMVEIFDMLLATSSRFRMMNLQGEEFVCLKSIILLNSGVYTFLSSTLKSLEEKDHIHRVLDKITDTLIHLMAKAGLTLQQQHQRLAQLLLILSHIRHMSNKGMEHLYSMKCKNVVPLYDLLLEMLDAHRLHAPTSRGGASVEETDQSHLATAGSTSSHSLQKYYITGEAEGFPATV
Sequence of Aromatase (Homo sapiens) (P11511 whole entry, looked up): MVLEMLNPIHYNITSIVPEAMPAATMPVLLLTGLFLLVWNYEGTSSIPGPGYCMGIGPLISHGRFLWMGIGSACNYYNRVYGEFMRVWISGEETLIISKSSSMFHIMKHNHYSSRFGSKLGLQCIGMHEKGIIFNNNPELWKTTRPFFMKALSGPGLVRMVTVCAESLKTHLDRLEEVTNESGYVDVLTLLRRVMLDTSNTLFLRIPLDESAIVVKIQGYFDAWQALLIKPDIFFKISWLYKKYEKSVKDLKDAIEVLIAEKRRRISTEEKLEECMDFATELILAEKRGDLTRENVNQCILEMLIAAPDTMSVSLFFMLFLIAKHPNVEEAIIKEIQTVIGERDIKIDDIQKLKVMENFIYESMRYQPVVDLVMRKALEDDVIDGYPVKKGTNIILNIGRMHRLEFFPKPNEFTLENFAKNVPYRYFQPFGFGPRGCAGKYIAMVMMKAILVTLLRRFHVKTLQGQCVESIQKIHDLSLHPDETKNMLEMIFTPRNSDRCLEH
Sequence of Androgen receptor (Homo sapiens) (P10275 whole entry, looked up): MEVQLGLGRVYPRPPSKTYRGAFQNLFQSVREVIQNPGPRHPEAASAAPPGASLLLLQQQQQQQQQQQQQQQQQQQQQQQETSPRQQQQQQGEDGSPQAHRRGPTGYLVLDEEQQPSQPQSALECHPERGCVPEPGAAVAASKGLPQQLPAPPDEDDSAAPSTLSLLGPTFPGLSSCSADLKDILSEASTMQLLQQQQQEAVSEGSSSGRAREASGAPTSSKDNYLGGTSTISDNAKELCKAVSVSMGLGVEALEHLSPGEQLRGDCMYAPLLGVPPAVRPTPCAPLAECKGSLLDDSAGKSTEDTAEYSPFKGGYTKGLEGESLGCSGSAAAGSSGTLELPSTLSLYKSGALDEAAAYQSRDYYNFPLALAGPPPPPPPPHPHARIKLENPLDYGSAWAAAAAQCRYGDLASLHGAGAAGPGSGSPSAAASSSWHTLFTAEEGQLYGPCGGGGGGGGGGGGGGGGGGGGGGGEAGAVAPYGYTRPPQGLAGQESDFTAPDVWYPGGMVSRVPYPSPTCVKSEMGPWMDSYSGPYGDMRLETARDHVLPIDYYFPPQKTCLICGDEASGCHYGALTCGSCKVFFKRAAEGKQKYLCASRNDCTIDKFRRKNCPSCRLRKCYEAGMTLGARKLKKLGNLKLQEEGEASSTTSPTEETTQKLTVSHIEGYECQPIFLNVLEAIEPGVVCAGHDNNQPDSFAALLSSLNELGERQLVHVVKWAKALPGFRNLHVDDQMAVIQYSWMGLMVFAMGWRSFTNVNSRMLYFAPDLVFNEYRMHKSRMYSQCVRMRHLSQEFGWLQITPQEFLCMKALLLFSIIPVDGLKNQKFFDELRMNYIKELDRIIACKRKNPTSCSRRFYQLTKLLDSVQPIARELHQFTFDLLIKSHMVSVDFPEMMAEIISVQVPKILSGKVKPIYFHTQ

| Structure (SMILES) | outcome [1] | Potency [2] | Potency [3] | Potency [4] | outcome [5] | Potency [6] | Potency [7] | Potency [8] | outcome [9] | outcome [10] | Potency [11] | Potency [12] | Potency [13] | Potency [14] | Potency [15] | Potency (Aromatase (Homo sapiens)) | outcome [16] | Potency [17] | outcome [18] |
| --- | --- | --- | --- | --- | --- | --- | --- | --- | --- | --- | --- | --- | --- | --- | --- | --- | --- | --- | --- |
| CCCCCCCCCCCCI | inactive | 54.7 µM (active) | 7.73 µM (active) | 27.4 µM (active) | inactive | inactive | inactive | inactive | inactive | inactive | – | – | – | – | – | – | – | – | – |
| CCCCCOC(=O)Nc1nc(=O)n([C@@H]2O[C@H](C)[C@@H](O)[C@H]2O)cc1F | inactive | inactive | inactive | – | inactive | inactive | inactive | inactive | inactive | inactive | inactive | inactive | inactive | inactive | inactive | inactive | – | – | – |
| CSc1nc(NC2CC2)nc(NC(C)(C)C)n1 | inactive | 54.5 µM (active) | 54.5 µM (active) | – | inactive | inactive | – | inactive | inactive | inactive | – | – | – | – | – | inactive | – | – | – |
| OC[C@H]1O[C@@H]2O[C@H]3[C@H](O)[C@@H](O)[C@@H](O[C@H]4[C@H](O)[C@@H](O)[C@@H](O[C@H]5[C@H](O)[C@@H](O)[C@@H](O[C@H]6[C@H](O)[C@@H](O)[C@@H](O[C@H]7[C@H](O)[C@@H](O)[C@@H](O[C@H]8[C@H](O)[C@@H](O)[C@@H](O[C@H]9[C@H](O)[C@@H](O)[C@@H](O[C@H]1[C@H](O)[C@H]2O)O[C@@H]9CO)O[C@@H]8CO)O[C@@H]7CO)O[C@@H]6CO)O[C@@H]5CO)O[C@@H]4CO)O[C@@H]3CO | inactive | inactive | – | – | inactive | inactive | inactive | inactive | inactive | inactive | inactive | – | – | – | – | inactive | – | – | – |
| CC1=CC(C)C(C=O)C(C)C1 (configuration not stated) | inactive | inactive | – | – | inactive | inactive | inactive | inactive | – | inactive | inactive | inactive | inactive | inactive | inactive | inactive | – | – | – |
| C=C(C)C1CC=C(C)C(O)C1 (configuration not stated) | inactive | inactive | inactive | – | inactive | inactive | inactive | inactive | inactive | inactive | – | inactive | inactive | inactive | inactive | inactive | – | – | – |
| CCN(CC)C(=O)c1ccc(O)c(OC)c1 | inactive | inactive | inactive | – | inactive | inactive | inactive | inactive | inactive | inactive | inactive | inactive | inactive | inactive | – | inactive | – | – | – |
| C(=C(c1ccccc1)c1ccccc1)c1ccccc1 | inactive | inactive | – | – | inactive | inactive | inactive | inactive | inactive | inactive | inactive | 54.9 µM [inconclusive] (active) | 7.76 µM [inconclusive] (active) | 2.43 µM (active) | – | inactive | – | – | – |
| O=S(=O)(c1cccc2cnccc12)N1CCCNCC1 | inactive | inactive | inactive | – | inactive | inactive | inactive | inactive | inactive | inactive | – | inactive | inactive | – | – | 13.3 µM (active) | – | – | – |
| CCCCCN(CCCCC)C(=O)C(CCC(=O)O)NC(=O)c1ccc(Cl)c(Cl)c1 (configuration not stated) | inactive | inactive | – | inactive | inactive | inactive | inactive | inactive | inactive | inactive | inactive | – | inactive | – | inactive | inactive | inactive | inactive | inactive |
| O=C1C(CCS(=O)c2ccccc2)C(=O)N(c2ccccc2)N1c1ccccc1 (configuration not stated) | inactive | inactive | – | inactive | inactive | inactive | inactive | inactive | inactive | inactive | inactive | inactive | inactive | inactive | inactive | inactive | – | – | – |
| CC/C=C\CCCCO | inactive | inactive | – | – | inactive | inactive | inactive | inactive | inactive | inactive | inactive | inactive | inactive | inactive | – | inactive | – | – | – |
| O=C(O)c1ccccc1-c1ccc(C(F)(F)F)cc1 | inactive | inactive | inactive | – | inactive | inactive | inactive | inactive | inactive | inactive | inactive | – | inactive | inactive | inactive | inactive | – | – | – |
| NCCNC(=O)c1ccc(Cl)cn1 | inactive | inactive | – | inactive | inactive | inactive | inactive | inactive | inactive | inactive | – | inactive | inactive | inactive | inactive | inactive | – | – | – |
| CCCOc1ccccc1-c1nc2n[nH]nc2c(=O)[nH]1 | inactive | inactive | – | – | inactive | inactive | inactive | inactive | inactive | inactive | inactive | inactive | inactive | inactive | – | inactive | – | – | – |
| CCCc1ccc(N)cc1 | inactive | inactive | inactive | – | inactive | inactive | inactive | inactive | inactive | inactive | – | inactive | inactive | inactive | – | inactive | – | – | – |
| O=[N+]([O-])c1ccc(CCO)cc1 | inactive | inactive | inactive | – | inactive | inactive | inactive | inactive | inactive | inactive | – | inactive | inactive | inactive | inactive | inactive | – | – | – |
